Shown are actives, neighbours in structure and some others; about 2.4% of the full set was active somewhere.
ADAM10 inh: inhibits human ADAM10. O14672. 370,000 tested, 0.62% active. inhibition, % at 7 µM. recombinant ADAM10, EDANS/DABCYL FRET peptide cleavage, 3 h;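 active means inhibition above a per-campaign cutoff equal to the mean of compounds falling between control-based bounds plus 3 SD, cut at about 20% in these data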;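 further: 0% = DMSO wells while the 100% control is not disclosed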
Target sequence (O14672 214-748 limits assumed): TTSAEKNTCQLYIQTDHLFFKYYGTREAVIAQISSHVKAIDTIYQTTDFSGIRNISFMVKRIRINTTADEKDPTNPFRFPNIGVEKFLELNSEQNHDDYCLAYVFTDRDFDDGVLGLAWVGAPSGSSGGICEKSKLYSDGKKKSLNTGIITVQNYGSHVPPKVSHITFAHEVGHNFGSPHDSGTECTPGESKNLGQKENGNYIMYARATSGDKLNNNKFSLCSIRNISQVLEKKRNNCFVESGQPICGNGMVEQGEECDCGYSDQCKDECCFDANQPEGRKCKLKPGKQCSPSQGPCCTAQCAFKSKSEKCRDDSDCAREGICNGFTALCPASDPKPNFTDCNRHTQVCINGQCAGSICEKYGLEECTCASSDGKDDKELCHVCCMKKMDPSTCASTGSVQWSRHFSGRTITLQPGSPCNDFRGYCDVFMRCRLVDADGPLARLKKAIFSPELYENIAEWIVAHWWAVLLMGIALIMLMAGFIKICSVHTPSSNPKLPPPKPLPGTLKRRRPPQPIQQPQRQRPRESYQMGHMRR
APOBEC3G inh: blocks human APOBEC3G single-stranded DNA deamination. inhibition, % at 20 µM. 330,000 tested, 0.28% active. Q9HC16. recombinant A3G, ssDNA deamination FAM/TAMRA fluorescence. AID 493012;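 active means inhibition of at least 40% at 20 µM, with no more than 30% in the related APOBEC3A deaminase screen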;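 further: plate controls were DMSO wells with A3G for no effect and wells lacking A3G enzyme for full effect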
NRP1-CendR mod: NRP-1/CendR interaction modulation. inhibition, % at 25 µM. 360,000 tested, 0.85% active. FAM-RPARPAR peptide binding to NRP-1, fluorescence polarization. O14786;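 active means inhibition or corrected inhibition above about 18%, plus a signal ratio from 0.5 to 1.5, limit read from the data, passing the limit was not always enough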
ADAM17 inh: inhibits human ADAM17. P78536. recombinant ADAM17, EDANS/DABCYL FRET peptide cleavage. inhibition, % at 6.95 µM. 370,000 tested, 0.83% active. AID 720648;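 active means inhibition above the mean of compounds lying between control limits plus 3 SD, set per campaign, cut at about 8.5% in these data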;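 further: 0% = DMSO-only wells as the low control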
APOBEC3A inh: human APOBEC3A DNA deaminase inhibition; P31941; inhibition, % at 20 µM; AID 493011; recombinant A3A, FAM/TAMRA ssDNA deamination fluorescence; 330,000 tested, 0.41% active;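 active means at least 40% inhibition at 20 µM here, with at most 30% in a related deaminase screen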;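 further: plate controls were A3A with DMSO for no effect and wells lacking A3A enzyme for full effect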
Starred values were filed as active, the others as inactive.

`Cc1ccc(OCC(=O)Nc2ccc(C)c(S(=O)(=O)N3CCCCCC3)c2)c([N+](=O)[O-])n1` gave ADAM10 inh 3.9, APOBEC3G inh 0.0, NRP1-CendR mod 31.6*, ADAM17 inh -0.8 and APOBEC3A inh 2.9.
`CCOC(=O)N1C2=NC(C(=O)OC)=C(C(=O)OC)[C@@H]3N(C)c4ccc(OC)cc4[C@]23C[C@H]1C(=O)OC` gave ADAM10 inh -3.3, APOBEC3G inh -5.6, NRP1-CendR mod 25.3*, ADAM17 inh -2.6 and APOBEC3A inh -2.0.
For Cc1ccc2c(c1)c1nnc(SCC(=O)N3CCCc4ccccc43)nc1n2CC(=O)O the results were ADAM10 inh -4.8, APOBEC3G inh -0.7, NRP1-CendR mod 23.7*, ADAM17 inh 1.3 and APOBEC3A inh -2.2.
O=S(=O)(c1ccc(C(F)(F)F)cc1)N1CCCc2nc(-c3ccc(Br)cc3)ccc21 was read as ADAM10 inh -12.1 and ADAM17 inh -1.0.
Screening COc1ccc(-n2nnnc2C(CCc2ccccc2)N2CCN(C/C=C/c3ccccc3)CC2)cc1 (stereo not given) returned ADAM10 inh 6.3, NRP1-CendR mod 24.0* and ADAM17 inh 6.2.
For COc1ccc2c3c([nH]c2c1)[C@]1(NCC3)C(=O)N(C)c2ccc(Cl)cc21 the results were ADAM10 inh 6.1 and ADAM17 inh -1.1.
CN1CCC(N(C)C(=O)c2ccc(Cl)c(S(=O)(=O)N(C)c3ccc(Cl)cc3)c2)CC1 was read as ADAM10 inh -5.5, APOBEC3G inh 16.8, NRP1-CendR mod 33.2*, ADAM17 inh -1.9 and APOBEC3A inh 3.1.
For COc1ccc2cc3cc(C(=O)Nc4ccc(F)cc4)sc3nc2c1 the results were ADAM10 inh -48.6 and ADAM17 inh -15.4.
`O=C(NCC(c1ccccc1)c1ccccc1)[C@H](Cc1ccccc1)NC1(C(=O)NC2CCCCC2)CCCC1` gave ADAM10 inh 2.0 and ADAM17 inh -2.3.
COc1ccccc1C(=O)Nc1onc(C)c1C#N was read as ADAM10 inh 0.6, APOBEC3G inh -2.1, NRP1-CendR mod 19.8*, ADAM17 inh 1.3 and APOBEC3A inh -0.4.
Screening O=C(OC12CCCN(C1)/C(=C/c1cccc(Cl)c1)C2)C1CCCC1 (stereo not given) returned ADAM10 inh -0.9 and ADAM17 inh -1.3.
`O=S1(=O)c2ccc(N3CCC[C@@H]3CO)cc2O[C@H]2CCN1C2` gave ADAM10 inh -18.5 and ADAM17 inh -11.7.
For CCOC(=O)c1cccc(-c2cc(C(C)=O)c3n(c2=O)CCC3)c1 the results were ADAM10 inh -8.3 and ADAM17 inh -2.7.
`Cc1ccc(N2CCN(S(=O)(=O)N3CCCCC3)CC2)cc1C` gave ADAM10 inh 3.1, APOBEC3G inh 0.4, NRP1-CendR mod 31.0*, ADAM17 inh 1.8 and APOBEC3A inh -3.9.
For O=C1C=CC(=O)c2c(O)c(N3CCN(CCOCCO)CC3)c(Br)c(O)c21 the results were ADAM10 inh -50.3, NRP1-CendR mod 65.1* and ADAM17 inh -11.0.
Screening O=C(NN=Cc1cccc(OCc2ccccc2)c1)c1cc(-c2ccc(Cl)cc2)n[nH]1 returned ADAM10 inh -30.2 and ADAM17 inh -8.9.
`Cc1cccc(C)c1Nc1nnc(SCC(=O)c2ccc(Br)s2)s1` gave ADAM10 inh 16.0, APOBEC3G inh -8.9, NRP1-CendR mod -4.0, ADAM17 inh 5.5 and APOBEC3A inh 5.5.
C[C@H]1CN=C(N(C)C)N1CCC1CCCCC1 was read as ADAM10 inh 1.8, APOBEC3G inh -5.8, NRP1-CendR mod 29.6*, ADAM17 inh -0.4 and APOBEC3A inh -2.3.
For CS(=O)(=O)N(CC(=O)NCCc1ccccc1)C1CCCCC1 the results were ADAM10 inh -1.3, APOBEC3G inh -5.2, NRP1-CendR mod -1.3, ADAM17 inh -1.7 and APOBEC3A inh -5.2.
Screening COc1ccc(C2CC(c3ccccc3)Nc3nc(NC(=O)c4cccs4)nn32)cc1 (stereo not given) returned ADAM10 inh -0.9, APOBEC3G inh -5.0, NRP1-CendR mod 31.4*, ADAM17 inh -7.6 and APOBEC3A inh 0.7.
`COC(=O)n1c(=O)oc2ccccc21` gave ADAM10 inh 1.8, APOBEC3G inh -6.4, NRP1-CendR mod 26.4*, ADAM17 inh -4.0 and APOBEC3A inh -0.8.

Screening results deposited in PubChem BioAssay by several laboratories.
